Inconclusive results are not listed. A call without a number means that no potency is given here. Calls of active or inactive are those of the source. The call rests on the fitted dose curve; in most records, active means well fitted curve in the direction sought with a large enough effect; inconclusive means small, poorly fitted or top-dose-only effect, or another doubt; inactive means no such curve, though single readings can be large; an effect the other way counts as inactive or inconclusive.
How the values were obtained:
[1] = biological target: Aldehyde dehydrogenase, mitochondrial (Homo sapiens) (UniProt P05091); test: qHTS for Inhibitors of the Aldehyde Dehydrogenase Family (ALDH2) Primary screen (AID 2061308); conditions: ALDH2 enzyme inhibition qHTS, 1536-well; series mostly up to 56 µM; further: nearly all actives have a fitted effect of over 55% in size
[2] = biological target: Retinaldehyde dehydrogenase 3 (Homo sapiens) (UniProt P47895); test: qHTS for Inhibitors of the Aldehyde Dehydrogenase Family (ALDH1A3) Primary screen (AID 2061315); conditions: ALDH inhibition qHTS; series mostly up to 56 µM
[3] = biological target: Aldehyde dehydrogenase 1A1 (Homo sapiens) (UniProt P00352); test: qHTS for Inhibitors of the Aldehyde Dehydrogenase Family (ALDH1A1) Confirmatory screens (AID 2061316); conditions: ALDH inhibition qHTS; series mostly up to 47.3 µM; further: nearly all actives have a fitted effect of over 65% in size; further: potency means the concentration at half of the fitted maximal effect
[4] = BET inhibitor-based combinations targeting novel dependencies in MECOM-rearranged (r) AML: SET-2 cell line (AID 2202231); conditions: SET-2 AML cells viability, CellTiter-Glo luminescence, 48 h; viability: active compounds read low, concentration not given here; further: potency means the concentration at half of the fitted maximal effect; nearly all actives have a fitted effect of over 35% in size
In short: (§1)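 500 cells/well; 11-pt dose curve; 48 h, standard incubator; CellTiter-Glo luminescence after 15 min RT; DMSO/empty-well normalization; AUC plus Z-AUC (mean-centered within each line).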

[5] = BET inhibitor-based combinations targeting novel dependencies in MECOM-rearranged (r) AML: OCI-AML3 cell line (AID 2202232); conditions: CellTiter-Glo luminescence, 48 h; Potency: OCI-AML3 viability; series mostly up to 46 µM; further: potency means the concentration at half of the fitted maximal effect; nearly all actives have a fitted effect of over 35% in size
In short: as §1

[6] = BET inhibitor-based combinations targeting novel dependencies in MECOM-rearranged (r) AML: MV-4-11 cell line (AID 2202233); conditions: MV-4-11 AML viability, CellTiter-Glo luminescence, 48 h; series mostly up to 46 µM; further: potency means the concentration at half of the fitted maximal effect; nearly all actives have a fitted effect of over 45% in size
In short: (§2)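 Cells were plated at 500 per well and exposed to each drug across an 11-point dose range for 48 hr at standard incubator conditions. Viability was read by CellTiter-Glo luminescence, and activity was expressed as AUC and per-cell-line Z-transformed AUC.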

[7] = BET inhibitor-based combinations targeting novel dependencies in MECOM-rearranged (r) AML: HNT-34 cell line (AID 2202234); conditions: HNT-34 AML viability, CellTiter-Glo luminescence, 48 h; series mostly up to 46 µM; further: potency means the concentration at half of the fitted maximal effect; nearly all actives have a fitted effect of over 35% in size
In short: as §2

[8] = BET inhibitor-based combinations targeting novel dependencies in MECOM-rearranged (r) AML: UCSD-AML1 cell line (AID 2202235); conditions: UCSD-AML1 AML cells viability, CellTiter-Glo, 48 h; series mostly up to 46 µM; further: potency means the concentration at half of the fitted maximal effect; nearly all actives have a fitted effect of over 40% in size
In short: as §2

[9] = BET inhibitor-based combinations targeting novel dependencies in MECOM-rearranged (r) AML: AML-191 cell line (AID 2202236; further: potency means the concentration at half of the fitted maximal effect; nearly all actives have a fitted effect of over 35% in size); conditions: AML-191 viability, CellTiter-Glo luminescence, 48 h; series mostly up to 46 µM
In short: as §1

[10] = BET inhibitor-based combinations targeting novel dependencies in MECOM-rearranged (r) AML: AML-194 cell line (AID 2202237; further: potency means the concentration at half of the fitted maximal effect; nearly all actives have a fitted effect of over 40% in size); conditions: AML-194 (MECOM-r AML) viability, CellTiter-Glo, 48 h; series mostly up to 46 µM
In short: as §1

Nc1scc2c(C(=O)O)nn(-c3ccccc3)c(=O)c12
Potency [1]: inactive | Potency [2]: inactive | Potency [3]: 5.04 µM (active)

O=C(Nc1ccc2sccc2c1)Nc1nnc(-c2ccncc2)s1
Potency [1]: inactive | Potency [2]: inactive

Cc1cc2c(s1)c1cnn(Cc3c(F)cccc3Cl)c(=O)c1n2C
Potency [1]: inactive | Potency [2]: inactive

NC(=O)C1CCN(c2ncc(Br)s2)CC1
Potency [1]: inactive | Potency [2]: inactive | Potency [3]: 4.49 µM (active)

C=C1C(=O)O[C@@H]2C(OC(=O)/C(C)=C\C)/C(C)=C\C(=O)/C=C(\C)C[C@H](O)[C@@H]12 (stereo partly drawn)
Potency [1]: inactive | Potency [2]: inactive

Cc1cc(C)n2ncc(C(=O)NCC(C)C)c2n1
Potency [1]: inactive | Potency [2]: inactive

COc1ccc(C2Nc3ccccc3C(=O)N2Cc2cccnc2)cc1COc1c(C)cccc1C (stereo not drawn)
Potency [1]: inactive | Potency [2]: inactive

O=C(O)c1ccc(O)c2ncc(N3CCCN(CCCc4ccncc4)CC3)cc12
Potency [1]: inactive | Potency [2]: inactive

Clc1ccc2ncc(-c3cccc(NC4CCNC4)n3)n2c1 (stereo not drawn)
Potency [1]: inactive | Potency [2]: inactive

CNc1oc(-c2cccc(Cl)c2)nc1C#N
Potency [1]: inactive | Potency [2]: inactive

O=C(O)c1ccc2c(c1)C(=O)N([C@H](Cc1ccc(O)cc1)C(=O)O)C2=O
Potency [1]: inactive | Potency [2]: inactive

O=C1c2ccccc2C(=O)N1C1CCCCC1
Potency [1]: inactive | Potency [2]: inactive

O=C([C@H](Cc1ccc(O[S+](=O)([O-])c2ccccn2)cc1)N[S+](=O)([O-])c1cccc2cnccc12)N1CCN(c2ccccc2)CC1
Potency [1]: inactive | Potency [2]: inactive | Potency [3]: 7.98 µM (active)

O=S(=O)(NCCCCCNS(=O)(=O)c1c(F)cccc1F)c1ccc2c(c1)OCCO2
Potency [1]: inactive | Potency [2]: inactive

O=C(c1ccccc1)N1CCN(c2nc(-c3cccs3)nc3ccccc23)CC1
Potency [1]: inactive | Potency [2]: inactive

COc1cc(O)c(C(CC(=O)N2CCC(C)CC2)c2ccc3c(c2)OCO3)c(OC)c1 (stereo not drawn)
Potency [1]: inactive | Potency [2]: inactive

Cc1ccc(NS(=O)(=O)c2ccc3c(c2)NC(=O)CO3)cc1C
Potency [1]: inactive | Potency [2]: inactive

Cc1cc(-c2nc3cc(F)ccc3s2)ccc1NC(=O)[C@@H](N)CCCCN
Potency [1]: inactive | Potency [2]: inactive | Potency [4]: 13.2 µM (active) | Potency [5]: 14.8 µM (active) | Potency [6]: 13.2 µM (active) | Potency [7]: 8.33 µM (active) | Potency [8]: 14.8 µM (active) | Potency [9]: 16.6 µM (active) | Potency [10]: 16.6 µM (active)

Nc1ccc(C(=O)c2cc3c(ccc4ccccc43)[nH]2)cc1
Potency [1]: inactive | Potency [2]: inactive | Potency [4]: 30.3 µM (active) | Potency [5]: 6.79 µM (active) | Potency [6]: 3.82 µM (active) | Potency [7]: 2.41 µM (active) | Potency [8]: 2.7 µM (active) | Potency [9]: 1.52 µM (active) | Potency [10]: 2.41 µM (active)

CCC(=O)Nc1ccc(OCc2cc(C3Nc4ccccc4C(=O)N3Cc3ccccc3)ccc2OC)cc1 (stereo not drawn)
Potency [1]: inactive | Potency [2]: inactive | Potency [3]: inactive
